Measurements: PubChem BioAssay AID504329 (Southern Research Specialized Biocontainment Screening …, 2011)
Where “and” joins values, the source holds several entries; their conditions need not be identical. Equal entries are not always repeated. Among all 340,000 compounds or so, about 1,000 (0.29%) were called active. Only a sample is shown. Results with a measured potency or affinity are listed apart. A number with no mark means an inactive call. Cut-off read from the data, not from the text of the source: inconclusive = inhibition above about 27% without an active follow-up result; inactive = below that.

Assay: NS1A inhibition, H1N1 influenza, cell based functional assay (AID 504329)
Conditions: percent inhibition, at 12.5 µM, active compounds read high

For `Cc1cc(C)c2c(c1)-c1c(ssc1=S)C(C)(C)N2C(=O)CSc1nncn1C`, which inhibition is on record?
Its inhibition is 9.33%.

For `O=c1[nH]c(=O)n(Cc2ccco2)c(O)c1/C=N/N1CCCCCC1`, which inhibition is on record?
The inhibition was 12.8%.

For `CCN(CC(=O)Nc1c(F)cccc1F)C(=O)CSCc1c(C)noc1C`, which inhibition is on record?
The inhibition was -12.8%.

With `COCCn1c(C)cc(C(=O)COC(=O)CNC(=O)c2ccccc2)c1C` as the compound, how does the inhibition read?
Its inhibition is 4.38%.

For `O=C(c1cccc(C(F)(F)F)c1)C1CCCN(C(=O)c2cc(C3CC3)[nH]n2)C1` (centres undefined), which inhibition is on record?
The inhibition was -9.76%.

Which inhibition does the source give for `CS(=O)(=O)Nc1ccc(C(=O)Nc2ccccc2C(=O)NCc2ccco2)cc1` here?
Its inhibition is -1.06%.

Which inhibition does the source give for `O=C(CSc1ccccn1)N/N=C/c1cc([N+](=O)[O-])ccc1O` here?
The inhibition was 21.2%.

Which inhibition does the source give for `O=C(CCC(=O)Nc1ccc(Br)cc1)N/N=C/c1cc([N+](=O)[O-])ccc1O` here?
The inhibition was -1.12%.

With `O=C(N/N=C/c1cc([N+](=O)[O-])ccc1O)c1cc(-c2ccccc2)nc2ccccc12` as the compound, how does the inhibition read?
Its inhibition is 15.9%.

Which inhibition does the source give for `Nc1nnc(CC(=O)N/N=C/c2cc([N+](=O)[O-])cc(Br)c2O)s1` here?
The inhibition was 7.8%.

For `Cc1cc(C(=O)N/N=C/c2ccc([N+](=O)[O-])cc2)c2ccccc2n1`, which inhibition is on record?
The inhibition was 8.83%.

With `O=C(Cn1cncn1)N/N=C/c1cccc2ccccc12` as the compound, how does the inhibition read?
The inhibition was -2.86%.

For `O=C(Cn1cncn1)N/N=C/c1ccccc1Cl`, which inhibition is on record?
Its inhibition is -0.24%.

For `Nc1nnc(CC(=O)N/N=C/c2ccc([N+](=O)[O-])cc2)s1`, which inhibition is on record?
The inhibition was -6.47%.

For `CC(OC(=O)C12CC3CC(CC(O)(C3)C1)C2)C(N)=O` (centres undefined), which inhibition is on record?
Its inhibition is -5.93%.

Which inhibition does the source give for `Cc1cc(C)n(-c2ccc(C(=O)Nc3ccc(N4CCOCC4)cc3)cc2)n1` here?
Its inhibition is -0.85%.

Which inhibition does the source give for `CC(Oc1ccc(Cl)cc1Cl)c1nc(-c2ccc(NC(=O)c3ccncc3)cc2)no1` (centres undefined) here?
The inhibition was 6.94%.

With `CCOC(=O)N1CCN(S(=O)(=O)c2ccc(C)c(C)c2C)CC1` as the compound, how does the inhibition read?
Its inhibition is -2.44%.

For `C=C[C@@H]1CN2CCC1C[C@@H]2[C@@H](O)c1ccnc2ccc(OC)cc12` (some centres undefined), which inhibition is on record?
The inhibition was -0.14% and 2.49%.

Which inhibition does the source give for `CCCCOc1ccc(CCC(=O)N/N=C/c2ccco2)cc1` here?
The inhibition was -16.9%.

With `O=c1c(-c2ccnn2-c2ccc(F)cc2)cnc2n1CCS2` as the compound, how does the inhibition read?
The inhibition was 11.8%.

With `O=C(Nc1c2c(nn1-c1ccc(Cl)cc1)CS(=O)(=O)C2)C1CC1` as the compound, how does the inhibition read?
The inhibition was -8.81%.

With `O=C(CSc1nnc(-c2ccc(Cl)cc2)n1-c1ccc(Cl)cc1)N/N=C/c1ccco1` as the compound, how does the inhibition read?
The inhibition was -4.44%.

For `O=C(N/N=C/c1cc(Br)ccc1O)c1cccc(N2CCCC2=O)c1`, which inhibition is on record?
The inhibition was -7.38%.

With `O=C1NCCCC1C(=O)N/N=C/c1ccccc1[N+](=O)[O-]` (centres undefined) as the compound, how does the inhibition read?
The inhibition was 4.74%.

Which inhibition does the source give for `COc1ccc(N2CC(C(=O)N/N=C/c3ccc([N+](=O)[O-])cc3)CC2=O)cc1` (centres undefined) here?
Its inhibition is 3.03%.

With `O=C1NCCCC1C(=O)N/N=C/c1ccccc1O` (centres undefined) as the compound, how does the inhibition read?
Its inhibition is 1.62%.

Which inhibition does the source give for `COc1ccc(N2CC(C(=O)Nc3ccc([N+](=O)[O-])cc3Br)CC2=O)cc1` (centres undefined) here?
Its inhibition is -1%.

Which inhibition does the source give for `O=C(N/N=C/c1ccc([N+](=O)[O-])cc1)c1cccc(N2CCCC2=O)c1` here?
Its inhibition is -4.45%.

Which inhibition does the source give for `COc1ccc(Cl)cc1C(=O)NC1=NCCS1` here?
The inhibition was 3.24%.

Which inhibition does the source give for `N#Cc1ccc(Oc2ncccn2)cc1` here?
Its inhibition is -1.76%.

With `CC(=O)Nc1ccc(S(=O)(=O)N(C)CC(=O)OCC(=O)c2cc(C)n(-c3ccc4c(c3)OCO4)c2C)cc1` as the compound, how does the inhibition read?
The inhibition was 4.97%.

Which inhibition does the source give for `COc1cc(/C=C2\SC(=O)N(Cc3ccc(F)cc3)C2=O)cc([N+](=O)[O-])c1O` here?
The inhibition was 26.1%.

For `COc1cc(/C=C2\SC(=O)N(c3ccc(Cl)cc3)C2=O)cc([N+](=O)[O-])c1O`, which inhibition is on record?
Its inhibition is -5.87%.

With `CCN(CC)c1ccc(C(=O)Nc2cccc(F)c2)cc1` as the compound, how does the inhibition read?
Its inhibition is 0.06%.

With `CCN(CC)c1ccc(NC(=O)c2ccc3c(c2)OCO3)cc1` as the compound, how does the inhibition read?
Its inhibition is 21.3%.

With `Cc1cc(C(=O)OCC(=O)Nc2ccccc2C)c(C)o1` as the compound, how does the inhibition read?
The inhibition was -4.72%.

Which inhibition does the source give for `Cc1c(N=c2scc(-c3ccccc3)n2C)c(=O)n(-c2ccccc2)n1C` here?
Its inhibition is -5.38%.

With `Cc1c(N=C2C(=O)Nc3ccccc32)c(=O)n(-c2ccccc2)n1C` as the compound, how does the inhibition read?
Its inhibition is 11%.

For `Cc1ccc(N2C(=O)CN(Cc3ccccc3)C2=S)cc1C`, which inhibition is on record?
The inhibition was -6.48%.

With `O=[N+]([O-])c1cc(/C=N\Nc2ccccn2)ccc1Cl` as the compound, how does the inhibition read?
The inhibition was -4.08%.

Which inhibition does the source give for `O=C(N/N=C/c1ccc(O)c([N+](=O)[O-])c1)c1ccncc1` here?
Its inhibition is 13.6%.

Which inhibition does the source give for `COc1ccc(CC(=O)Nc2cc(S(=O)(=O)N3CCOCC3)ccc2N2CCCC2)cc1OC` here?
Its inhibition is 2.03%.

Which inhibition does the source give for `NC(=O)c1ccc(-c2c(-c3ccccc3)sc3ccccc23)cc1` here?
Its inhibition is -3.51%.

For `CCOC(=O)N1CCC(NC(=O)CCc2c(C)nc3c(c(C)nn3C(C)(C)C)c2C)CC1`, which inhibition is on record?
The inhibition was 0.25%.

With `CNC(=S)NNc1nc(-c2ccccc2)c2cc(Cl)ccc2n1` as the compound, how does the inhibition read?
Its inhibition is 8.4%.

For `COc1ccc(/C=N/Nc2nccnc2Cl)c(OC)c1`, which inhibition is on record?
Its inhibition is -10.3%.

For `COc1ccccc1/C=N/Nc1nccnc1Cl`, which inhibition is on record?
The inhibition was 4.08%.

With `Nc1c(Cl)ncnc1N/N=C/c1ccc(O)cc1` as the compound, how does the inhibition read?
The inhibition was -15.8%.

For `Nc1c(Cl)ncnc1N/N=C/c1cccc(O)c1`, which inhibition is on record?
Its inhibition is 17.6%.

For `Nc1c(Cl)ncnc1N/N=C/c1ccnc2ccccc12`, which inhibition is on record?
Its inhibition is -0.57%.

With `COc1ccc(/C=N/Nc2ncnc(Cl)c2N)cc1OC` as the compound, how does the inhibition read?
Its inhibition is -17%.

For `Cc1cccc(NC(=S)NCc2ccc(F)cc2)c1C`, which inhibition is on record?
The inhibition was -12.3%.

With `CN1CCN(c2ccc(CNC(=O)c3cc4ccccc4o3)cc2)CC1` as the compound, how does the inhibition read?
The inhibition was -11.5%.

With `CCOC(=O)N1CCN(S(=O)(=O)c2ccc(C(=O)Nc3sc4c(c3C(N)=O)CC(C)(C)NC4(C)C)cc2)CC1` as the compound, how does the inhibition read?
Its inhibition is -1.86%.

With `O=C1NC(=Nc2ccccc2Br)SC1(CO)CO` as the compound, how does the inhibition read?
The inhibition was -3.43%.

With `COc1cccc(CNc2ccc(S(=O)(=O)Nc3nccs3)cc2)c1O` as the compound, how does the inhibition read?
The inhibition was -5.98%.

With `CC(=O)NC(CC(=O)O)c1ccccc1` (centres undefined) as the compound, how does the inhibition read?
Its inhibition is -5.66%.

For `O=C(c1cc(-c2ccc(Cl)cc2)nc2ccccc12)N1CCOCC1`, which inhibition is on record?
Its inhibition is -19.9%.

Which inhibition does the source give for `COc1ccc(OC)c(C2=NS(=O)(=O)N(C)C(C(=O)NCc3ccco3)=C2)c1` here?
Its inhibition is -7.9%.

For `COc1ccc(CN2CCN(c3ccccn3)CC2)cc1OCc1ccccc1`, which inhibition is on record?
Its inhibition is 7.77%.

Which inhibition does the source give for `O=C(c1cccc2ccccc12)N1CCN(c2ccc([N+](=O)[O-])c(NCc3ccco3)c2)CC1` here?
The inhibition was 7.93%.

With `CC(=O)Nc1nnc(CCS(=O)(=O)c2ccc(C)cc2)s1` as the compound, how does the inhibition read?
The inhibition was -6.45%.

With `Cc1ccc(S(=O)(=O)CCc2nnc(NC(=O)c3cnccn3)s2)cc1` as the compound, how does the inhibition read?
The inhibition was -1.91%.

With `CCSc1nnc(NC(=O)c2cccnc2Cl)s1` as the compound, how does the inhibition read?
The inhibition was -1.92%.

With `CCc1nnc(NC(=O)c2cnccn2)s1` as the compound, how does the inhibition read?
The inhibition was -0.42%.

For `CCSc1nnc(NC(=O)c2ccccc2)s1`, which inhibition is on record?
Its inhibition is -12.7%.

With `CCc1nnc(NC(=O)c2cccc(C(=O)Nc3nnc(CC)s3)n2)s1` as the compound, how does the inhibition read?
The inhibition was -2.25%.

For `Cc1ccc(CNC(=O)CN2C(=O)CSc3ccc(S(=O)(=O)N4CCCCC4)cc32)cc1`, which inhibition is on record?
Its inhibition is 2.97%.

For `COC(=O)c1ccc(CNC(=O)c2coc3ccccc3c2=O)cc1`, which inhibition is on record?
The inhibition was -15.6%.

Which inhibition does the source give for `O=C(COc1ccc(Cl)cc1)NC1CCSC1=O` (centres undefined) here?
The inhibition was -5.86%.

With `O=C1CC(NNc2nc3ccccc3s2)C(=O)N1c1ccccc1` (centres undefined) as the compound, how does the inhibition read?
Its inhibition is 2.74%.

Which inhibition does the source give for `O=C(COC(=O)C1CCC1)c1c[nH]c2ccccc12` here?
The inhibition was -3.9%.

With `CCn1c(=O)[nH]c2cc(C(=O)N3CCN(c4ccccc4)CC3)ccc2c1=O` as the compound, how does the inhibition read?
Its inhibition is 5.52%.

For `COc1cc2c(cc1OC)CN(c1nc(CN3CCOCC3)nc3sc4c(c13)CCCC4)CC2`, which inhibition is on record?
Its inhibition is 4.39%.

For `O=C(NCC(c1ccco1)N1CCCCC1)c1ccc(S(=O)(=O)Nc2ccccc2)cc1` (centres undefined), which inhibition is on record?
The inhibition was -1.8%.

With `COc1ccc(-n2ccnc(SCC(=O)NC3CCCCC3)c2=O)cc1` as the compound, how does the inhibition read?
Its inhibition is -5.37%.

With `CCc1cccc2sc(NC(=O)C3CC3)nc12` as the compound, how does the inhibition read?
Its inhibition is -5.24%.

With `Nc1c(C=C2C=CC(=O)C=C2)c(=O)nc2snc(SCc3ccccc3)n12` as the compound, how does the inhibition read?
The inhibition was 11.3%.

With `C=CCOc1ccc(C(=O)c2ccccc2)c(OCC(=O)NC2(C#N)CCCC2)c1` as the compound, how does the inhibition read?
Its inhibition is 5.71%.

Which inhibition does the source give for `COc1cccc2nc3cc(C)c(C)cc3nc12` here?
Its inhibition is 1.36%.

Which inhibition does the source give for `COc1ccc2nc3cccc(OC)c3nc2c1` here?
Its inhibition is -1.33%.

With `OC(CN1CCN(c2ccc(C(F)(F)F)cn2)CC1)c1ccccc1` (centres undefined) as the compound, how does the inhibition read?
The inhibition was -15%.

Which inhibition does the source give for `CC(C)(C)N(Cc1ccccc1)C(=O)COC(=O)c1ccc(S(=O)(=O)N2CCOCC2)cc1` here?
The inhibition was -2.6%.

Which inhibition does the source give for `COc1ccc(C(=O)N/N=C(\c2ccccc2)c2ccccn2)cc1` here?
The inhibition was 6.37%.

Which inhibition does the source give for `COc1ccc(Nc2cc(C)c3ccccc3n2)cc1` here?
Its inhibition is -1.04%.

With `COc1cc(C2C3=C(CCCC3=O)Nc3[nH]n(-c4ccccc4)c(=O)c32)ccc1OC(C)=O` (centres undefined) as the compound, how does the inhibition read?
Its inhibition is 2.7%.

With `COc1ccc(N2CCN(CCC(N)=O)CC2)cc1` as the compound, how does the inhibition read?
The inhibition was -4.44%.

For `NCCCN1CCN(c2ccccc2)CC1`, which inhibition is on record?
The inhibition was 11.2%.

Which inhibition does the source give for `Cn1c(C(=O)NCCCN2CCCCC2)cc2sccc21` here?
The inhibition was 8.28%.

Which inhibition does the source give for `CC1CCN(CCCNC(=O)c2cc3sccc3n2C)CC1` here?
The inhibition was 4.97%.

Which inhibition does the source give for `CC1(C)NC(=O)N(CC(=O)OCC(=O)c2ccc(F)cc2)C1=O` here?
Its inhibition is -8.13%.

Which inhibition does the source give for `CCOc1ccccc1N1CC(C(=O)Nc2cc(S(C)(=O)=O)ccc2Cl)CC1=O` (centres undefined) here?
Its inhibition is -5.65%.

For `O=C(O)c1ccc(NCc2nc3ccccc3n2Cc2ccccc2)cc1`, which inhibition is on record?
Its inhibition is 11.2%.
